Most compounds without a hit are left out; they make up all but 1.2% or so of the library.
RGS4-Gao reg = human RGS4-Galphao interaction regulation | binding response (% of control), % at 10 µM | 220,000 tested, 0.33% active | Multiplexed bead flow cytometry, RGS4-Galphao binding; actives lie on both sides | AID 1415; in the data active = binding response below about 49% or above about 150%; inactive = in between;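 also: fluorescent Galphao activated with aluminum fluoride binding bead-coupled RGS4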
Target sequence (P09471 whole entry, looked up): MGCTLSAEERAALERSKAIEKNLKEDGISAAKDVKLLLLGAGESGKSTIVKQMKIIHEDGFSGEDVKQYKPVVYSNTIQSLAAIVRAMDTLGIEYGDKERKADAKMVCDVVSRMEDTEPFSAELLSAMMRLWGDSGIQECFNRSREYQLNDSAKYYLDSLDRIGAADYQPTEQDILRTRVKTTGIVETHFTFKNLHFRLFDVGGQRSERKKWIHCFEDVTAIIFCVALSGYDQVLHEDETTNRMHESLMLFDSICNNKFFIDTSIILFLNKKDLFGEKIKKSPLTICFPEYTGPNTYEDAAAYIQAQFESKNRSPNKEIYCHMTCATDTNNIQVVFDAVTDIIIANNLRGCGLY
RGS16-Gao = RGS16-Galphao interaction regulator (human) | O15492+P09471 | AID 1441 | binding response (% of control), % at 10 µM | bead-based flow cytometry RGS16-Galphao binding, fluorescence; actives lie on both sides | 220,000 tested, 0.38% active;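 also: Galphao activated by GDP with aluminum fluoride before binding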
Avidin bead fluor = compound fluoresces at 488/530 nm on avidin beads. compound fluorescence 488/530 nm, flow cytometry; hits give high values. 220,000 tested, 0.38% active. fluorescence (KMESF) at 10 µM; in the data active = fluorescence above about 47
GSH fluor = GSH bead compound fluorescence profile; GSH beads flow cytometry, compound fluorescence 488/530 nm; hits give high values; fluorescence (KMESF) at 10 µM; 190,000 tested, 0.25% active; AID 1776; in the data active = fluorescence above about 89;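 also: glutathione beads carrying GST-tagged Bcl family fusion proteins plus one bare bead set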
RGS7-Gao reg = regulators of human RGS7-Galphao interaction; P09471; Multiplexed bead flow cytometry, RGS7-Galphao binding; actives lie on both sides; binding response (% of control), % at 10 µM; 220,000 tested, 0.35% active; in the data active = binding response below about 49% or above about 150%; inconclusive = no clear call, values can overlap the other calls; inactive = in between;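 also: fluorescent Galphao held in activated GDP-AlF4 state binding bead-coupled RGS7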
RGS8-Gao = modulates binding of RGS8 to human Galphao | P09471 | multiplexed bead flow cytometry; actives lie on both sides | response (percent of control binding), % at 10 µM | 220,000 tested, 0.34% active; in the data active = response below about 60% or above about 140%; inactive = in between;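 also: Galphao activated as the GDP aluminium fluoride complex binding bead-coupled RGS8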
RGS-Gao = modulates binding between human RGS4 and Galphao; shares compounds with RGS16-Gao; multiplexed bead flow cytometry, RGS–Galpha-o binding; RGS4–Galpha-o binding response, % at 10 µM; 1,600 tested, 99% active; AID 1504;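 also: fluorescently labeled Galpha-o bound to GDP with aluminium fluoride binding biotinylated RGS beads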
Target sequence (P09471 whole entry, looked up): as above
Target sequence (P49798 whole entry, looked up): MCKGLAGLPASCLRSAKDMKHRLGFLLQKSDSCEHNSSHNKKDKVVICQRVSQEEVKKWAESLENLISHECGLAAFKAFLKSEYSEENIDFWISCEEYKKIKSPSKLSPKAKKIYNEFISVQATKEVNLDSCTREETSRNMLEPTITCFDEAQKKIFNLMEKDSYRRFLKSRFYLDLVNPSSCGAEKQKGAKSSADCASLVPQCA
Biotin-avidin = counter-screen: compounds disrupting biotin binding to avidin beads; inhibition, % at 10 µM; streptavidin beads, fluorescein-biotin binding, flow cytometry; shares compounds with RGS16-Gao; AID 1783; 1,700 tested, under 10 active;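 active = inhibition above 50%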;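 also: median green fluorescence of gated singlet beads compared with DMSO control wells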
RGS8-Gao single = RGS8-Galphao interaction regulation, single point confirmation; shares compounds with RGS16-Gao; bead-based flow cytometry RGS8-Galphao binding, fluorescence; actives lie on both sides; binding response (% of control), % at 10 µM; 1,700 tested, 3% active; in the data active = binding response below about 72% or above about 130%; inactive = in between;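 also: Galphao activated as GDP AlF4 complex before binding bead RGS8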
RGS7-Gao confirm = RGS7-Galphao interaction regulation, single point confirmation. shares compounds with RGS16-Gao. bead-based flow cytometry RGS7-Galphao binding; actives lie on both sides. response (percent of control binding), % at 10 µM. 1,700 tested, 7.8% active. AID 1837; in the data active = response below about 75% or above about 130%; inactive = in between;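 also: fluorescent Galphao activated with GDP and aluminum fluoride binding bead-coupled RGS7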
RGS16-Gao single = RGS16-Galphao interaction regulation, single point confirmation; shares compounds with RGS16-Gao; bead-based flow cytometry, RGS16-Galphao binding; actives lie on both sides; response (% of control binding), % at 10 µM; 1,700 tested, 4% active; AID 1838; in the data active = response below about 74% or above about 130%; inactive = in between;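 also: Galphao activated as the GDP aluminium fluoride complex binding bead-coupled RGS16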
RGS4-Gao single = RGS4-Galphao interaction regulation, single point confirmation. binding response (% of control), % at 10 µM. RGS4-Galphao binding, multiplexed bead flow cytometry; actives lie on both sides. shares compounds with RGS16-Gao. 1,700 tested, 4% active. AID 1840; in the data active = binding response below about 74% or above about 130%; inactive = in between
RGS19-Gao single = confirmation of regulators of human RGS19-Galphao interaction. 1,700 tested, 5% active. shares compounds with RGS16-Gao. bead-based flow cytometry RGS19-Galphao binding; actives lie on both sides. response (percent of control binding), % at 10 µM; in the data active = response below about 50% or above about 160%; inactive = in between
Large screens that a line does not name were inactive (follow-up assays come after a bar, where shown); [ ] = remark or other dose. Unless noted, no rule for the calls is given here.

Cn1c(=O)c2c(nc(OCC3COC(C)(C)O3)n2Cc2ccccc2F)n(C)c1=O (configuration not stated)	RGS4-Gao reg 165.4[activator], RGS7-Gao reg 164.3[activator], RGS8-Gao 145.0[activator] | Biotin-avidin inactive | RGS8-Gao single inactive | RGS7-Gao confirm inactive | RGS16-Gao single inactive | RGS4-Gao single inactive | RGS19-Gao single inactive
Cc1ccc(C)c(N2CN(Cc3cccnc3)CNC2=S)c1	RGS16-Gao 21 | RGS-Gao 93 | Biotin-avidin inactive | RGS8-Gao single inactive | RGS7-Gao confirm inactive | RGS16-Gao single inactive | RGS4-Gao single inactive | RGS19-Gao single inactive
O=C(NCCc1ccncc1)Nc1ccccc1Cl	Avidin bead fluor 126, RGS7-Gao reg 194[activator] | RGS-Gao 88 | Biotin-avidin inactive | RGS8-Gao single inactive | RGS7-Gao confirm inactive | RGS16-Gao single inactive | RGS4-Gao single inactive | RGS19-Gao single inactive
COC(=O)c1ccccc1NS(=O)(=O)c1ccc(NC(C)=O)cc1	RGS7-Gao reg 151[activator] | RGS-Gao 128 | Biotin-avidin inactive | RGS8-Gao single inactive | RGS7-Gao confirm inactive | RGS16-Gao single inactive | RGS4-Gao single inactive | RGS19-Gao single inactive
Cc1[nH]c2ccccc2c1/C=N/NC(=S)NC(C)C	RGS7-Gao reg 175.6[activator] | RGS-Gao 124.7 | Biotin-avidin inactive | RGS8-Gao single inactive | RGS7-Gao confirm 258.8[activator] | RGS16-Gao single 148.7[activator] | RGS4-Gao single 184.4[activator] | RGS19-Gao single 230.5[activator]
C=C(C)c1cccc(C(C)(C)NC(=O)NCCCN2CCCC2=O)c1	none
CCCCOc1ccc(-c2nc(=S)[nH][nH]2)cc1	none (no result: RGS8-Gao) | Biotin-avidin inactive | RGS8-Gao single inactive | RGS7-Gao confirm inactive | RGS16-Gao single inactive | RGS4-Gao single inactive | RGS19-Gao single inactive
Cc1ccc(S(=O)(=O)N2CCC(C(=O)N3CCC[C@H]3C(=O)NC3CCS(=O)(=O)C3)CC2)cc1 (some centres not stated)	RGS16-Gao -64.6 | RGS-Gao 85.1 | Biotin-avidin inactive | RGS8-Gao single inactive | RGS7-Gao confirm inactive | RGS16-Gao single inactive | RGS4-Gao single inactive | RGS19-Gao single inactive
Cc1cccc(NC(=O)C(=O)NCC2CCCO2)c1 (configuration not stated)	none
C/C(=N\O)C1CCCCC1	RGS7-Gao reg inconclusive (no result: GSH fluor)
Cc1cc(C(=O)Nn2c(C)nc3ccccc3c2=O)ccc1[N+](=O)[O-]	none
O=C(C1CCN(S(=O)(=O)c2cccnc2)CC1)N1CCN(c2cccc(Cl)c2)CC1	RGS4-Gao reg 35.4, RGS7-Gao reg 10.7, RGS8-Gao 26.6 | Biotin-avidin inactive | RGS8-Gao single inactive | RGS7-Gao confirm inactive | RGS16-Gao single inactive | RGS4-Gao single inactive | RGS19-Gao single inactive
COC(=O)C1=C(C)Nc2c(c(=O)n(C)c(=O)n2C)C1c1ccncc1 (configuration not stated)	none
COC(=O)CNC(c1ccccc1)c1cc(Br)ccc1NC(C)=O (configuration not stated)	none | Biotin-avidin inactive | RGS8-Gao single inactive | RGS7-Gao confirm inactive | RGS16-Gao single inactive | RGS4-Gao single inactive | RGS19-Gao single inactive
CC(=O)N(O)CCCCCNC(=O)CCC(=O)N(O)CCCCCNC(=O)CCC(=O)N(O)CCCCCN	RGS8-Gao 51 | RGS-Gao 61 | Biotin-avidin inactive | RGS8-Gao single 53 | RGS7-Gao confirm 58 | RGS16-Gao single 42 | RGS4-Gao single 57 | RGS19-Gao single inactive
CC1CN(S(=O)(=O)c2ccc(C(=O)Nc3nnc(-c4ccccn4)o3)cc2)CC(C)O1 (configuration not stated)	RGS4-Gao reg 15.3, RGS16-Gao 9.5, RGS7-Gao reg -18.3, RGS8-Gao 12.5 | Biotin-avidin inactive | RGS8-Gao single inactive | RGS7-Gao confirm inactive | RGS16-Gao single inactive | RGS4-Gao single inactive | RGS19-Gao single inactive
Cc1cccc(CC2S/C(=N/c3ccccn3)NC2=O)c1 (configuration not stated)	RGS8-Gao 142[activator] | RGS-Gao 113 | Biotin-avidin inactive | RGS8-Gao single inactive | RGS7-Gao confirm inactive | RGS16-Gao single inactive | RGS4-Gao single inactive | RGS19-Gao single inactive
Cn1c(=O)n(Cc2ccccc2)c(=O)c2c1nc1n2CCS1	GSH fluor 266
CCN(CC)S(=O)(=O)c1ccc(C(=O)NCCN(C)C)cc1	none
N#CC1=C(N)C2=C(N3CCCCC3)CCCC2C1(C#N)C#N (configuration not stated)	none
O=C(Nc1c(O)c2ccccc2[nH]c1=O)c1ccco1	RGS7-Gao reg inconclusive (no result: GSH fluor)
CCOC(=O)C1C(c2ccc([N+](=O)[O-])cc2)C2C(=O)NN=C2CC1(C)O (configuration not stated)	RGS7-Gao reg inconclusive (no result: GSH fluor)

Screening results: PubChem BioAssay, NMMLSC
